Paper PMC7862700, “An all-to-all approach to the identification of sequence-specific readers for epigenetic DNA modifications on cytosine”

What was measured:
Experiment in all cases: DAPPL (digital affinity profiling via proximity ligation, sequencing); 10 mM Tris-HCl pH 7.5, 50 mM NaCl, 1 mM DTT, 4% glycerol, room temperature, 30 min; GST-TFs on glutathione beads, 16-mer random dsDNA library, 0.1% formaldehyde crosslink after washing; high values mean tight binding
FEV = molecular target: T1, FEV (Homo sapiens, UniProt Q99581 1-238); details: protein: recombinant; tags: N-terminal GST; dsDNA, one strand shown
T1 sequence: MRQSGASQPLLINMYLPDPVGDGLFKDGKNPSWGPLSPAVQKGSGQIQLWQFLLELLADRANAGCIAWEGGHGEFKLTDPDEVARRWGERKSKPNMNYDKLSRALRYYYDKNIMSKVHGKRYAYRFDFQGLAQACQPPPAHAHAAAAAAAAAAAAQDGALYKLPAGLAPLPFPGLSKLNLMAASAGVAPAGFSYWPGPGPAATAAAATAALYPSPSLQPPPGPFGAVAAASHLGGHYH
Method in brief: (§1)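 After expression in yeast as GST fusions, human transcription factors were bound to glutathione beads, DNA-barcoded and mixed with a tag-only sample. The pools were incubated with 200 nmole of a 16-mer random double-stranded DNA library in Tris/NaCl/DTT/glycerol buffer (30 min, room temperature), washed and crosslinked with 0.1% formaldehyde. Proximity ligation with BsaI/T4 ligase ran for 1 h at 37 °C, before PCR amplification and sequencing on an Illumina NextSeq500. Binding signal is a hexamer's read frequency for a factor divided by its frequency for the tag-only sample.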

ETV5 = ETV5 (Homo sapiens, UniProt P41161 1-510); details: protein: recombinant; tags: N-terminal GST; dsDNA, one strand shown
Method in brief: as §1

HSF1 = HSF1 (Homo sapiens, UniProt Q00613 1-529); details: protein: recombinant; tags: N-terminal GST; chain copies: 3; dsDNA, one strand shown
Method in brief: as §1

SPIC = molecular target: T2, SPIC (Homo sapiens, UniProt Q8N5J4 1-248); details: protein: recombinant; tags: N-terminal GST; dsDNA, one strand shown
T2 sequence: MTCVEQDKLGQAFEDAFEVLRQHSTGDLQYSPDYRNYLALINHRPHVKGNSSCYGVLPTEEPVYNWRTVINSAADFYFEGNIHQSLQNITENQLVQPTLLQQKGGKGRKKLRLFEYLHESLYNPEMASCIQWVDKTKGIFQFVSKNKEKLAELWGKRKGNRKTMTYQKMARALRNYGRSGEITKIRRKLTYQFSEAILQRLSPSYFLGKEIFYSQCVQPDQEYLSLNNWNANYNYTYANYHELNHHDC
Method in brief: as §1

ELF4 = ELF4 (Homo sapiens, UniProt Q99607 1-663); details: protein: recombinant; tags: N-terminal GST; dsDNA, one strand shown
Method in brief: as §1

ELK4 = molecular target: T3, ELK4 (Homo sapiens, UniProt P28324-2 1-405); details: protein: recombinant; tags: N-terminal GST; dsDNA, one strand shown
T3 sequence: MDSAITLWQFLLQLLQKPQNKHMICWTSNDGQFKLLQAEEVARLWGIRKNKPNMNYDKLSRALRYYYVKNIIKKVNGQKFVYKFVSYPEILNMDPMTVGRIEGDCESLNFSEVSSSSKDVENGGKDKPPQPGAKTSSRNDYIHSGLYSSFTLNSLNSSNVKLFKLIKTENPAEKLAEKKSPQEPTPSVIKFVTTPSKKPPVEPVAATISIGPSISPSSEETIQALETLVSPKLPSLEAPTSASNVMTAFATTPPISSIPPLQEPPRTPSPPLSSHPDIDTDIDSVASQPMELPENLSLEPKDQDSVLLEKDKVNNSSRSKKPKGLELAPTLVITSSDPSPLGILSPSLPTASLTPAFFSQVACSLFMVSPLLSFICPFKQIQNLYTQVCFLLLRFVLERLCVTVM
Method in brief: as §1

ETV2 = molecular target: T4, ETV2 (Homo sapiens, UniProt O00321 1-342); details: protein: recombinant; tags: N-terminal GST; dsDNA, one strand shown
T4 sequence: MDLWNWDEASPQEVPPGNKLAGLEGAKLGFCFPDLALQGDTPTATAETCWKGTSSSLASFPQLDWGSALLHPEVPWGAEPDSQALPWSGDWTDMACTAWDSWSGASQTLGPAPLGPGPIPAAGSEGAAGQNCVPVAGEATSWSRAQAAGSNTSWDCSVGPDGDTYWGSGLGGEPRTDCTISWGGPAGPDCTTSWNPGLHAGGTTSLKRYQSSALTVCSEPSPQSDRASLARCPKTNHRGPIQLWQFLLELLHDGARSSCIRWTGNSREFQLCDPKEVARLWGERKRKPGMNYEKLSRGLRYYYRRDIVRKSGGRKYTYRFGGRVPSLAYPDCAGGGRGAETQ
Method in brief: as §1

ELF3 = molecular target: T5, ELF3 (Homo sapiens, UniProt P78545 1-371); details: protein: recombinant; tags: N-terminal GST; dsDNA, one strand shown
T5 sequence: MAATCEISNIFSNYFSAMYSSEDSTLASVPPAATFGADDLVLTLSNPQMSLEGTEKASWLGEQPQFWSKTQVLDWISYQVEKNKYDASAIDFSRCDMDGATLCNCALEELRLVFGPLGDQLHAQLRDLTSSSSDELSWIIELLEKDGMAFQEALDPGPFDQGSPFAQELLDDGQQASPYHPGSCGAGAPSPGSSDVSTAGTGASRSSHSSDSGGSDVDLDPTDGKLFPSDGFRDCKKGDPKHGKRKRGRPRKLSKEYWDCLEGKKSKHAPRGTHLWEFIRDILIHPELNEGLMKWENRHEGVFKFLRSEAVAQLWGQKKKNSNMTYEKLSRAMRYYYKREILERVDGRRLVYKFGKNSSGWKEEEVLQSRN
Method in brief: as §1

CRX = CRX (Homo sapiens, UniProt O43186 1-299); details: protein: recombinant; tags: N-terminal GST; dsDNA, one strand shown
Method in brief: as §1

ETV1 = ETV1 (Homo sapiens, UniProt P50549 1-477); details: protein: recombinant; tags: N-terminal GST; dsDNA, one strand shown
Method in brief: as §1

ERF = molecular target: T6, ERF (Homo sapiens, UniProt P50548 1-548); details: protein: recombinant; tags: N-terminal GST; dsDNA, one strand shown
T6 sequence: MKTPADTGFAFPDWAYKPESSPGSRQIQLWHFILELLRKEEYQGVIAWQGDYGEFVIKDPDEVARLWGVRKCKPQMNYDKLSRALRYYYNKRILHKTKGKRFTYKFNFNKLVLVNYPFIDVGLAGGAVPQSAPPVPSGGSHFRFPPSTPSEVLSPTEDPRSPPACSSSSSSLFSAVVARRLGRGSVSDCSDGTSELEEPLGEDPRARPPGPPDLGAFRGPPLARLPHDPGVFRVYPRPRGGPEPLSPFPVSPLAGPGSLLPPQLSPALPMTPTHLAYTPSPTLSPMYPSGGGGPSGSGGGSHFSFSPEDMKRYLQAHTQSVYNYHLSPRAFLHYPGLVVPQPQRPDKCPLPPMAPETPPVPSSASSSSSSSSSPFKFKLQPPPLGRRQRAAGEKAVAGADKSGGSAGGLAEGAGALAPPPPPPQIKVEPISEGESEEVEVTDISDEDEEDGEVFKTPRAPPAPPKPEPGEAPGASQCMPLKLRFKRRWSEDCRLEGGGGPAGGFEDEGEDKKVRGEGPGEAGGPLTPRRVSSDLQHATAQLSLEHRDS
Method in brief: as §1

ETV3L = molecular target: T7, ETV3L (Homo sapiens, UniProt Q6ZN32 1-361); details: protein: recombinant; tags: N-terminal GST; dsDNA, one strand shown
T7 sequence: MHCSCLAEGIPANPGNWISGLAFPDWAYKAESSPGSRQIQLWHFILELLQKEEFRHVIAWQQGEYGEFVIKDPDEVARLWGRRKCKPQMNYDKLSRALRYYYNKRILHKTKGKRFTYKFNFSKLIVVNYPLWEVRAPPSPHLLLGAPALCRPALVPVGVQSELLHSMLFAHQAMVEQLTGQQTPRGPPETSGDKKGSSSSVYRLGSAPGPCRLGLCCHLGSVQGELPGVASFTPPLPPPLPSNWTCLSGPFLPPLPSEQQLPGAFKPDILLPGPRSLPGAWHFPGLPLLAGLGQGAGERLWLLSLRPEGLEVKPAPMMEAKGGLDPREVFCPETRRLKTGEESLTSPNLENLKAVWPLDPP
Method in brief: as §1

ETS2 = molecular target: T8, ETS2 (Homo sapiens, UniProt P15036 1-469); details: protein: recombinant; tags: N-terminal GST; dsDNA, one strand shown
T8 sequence: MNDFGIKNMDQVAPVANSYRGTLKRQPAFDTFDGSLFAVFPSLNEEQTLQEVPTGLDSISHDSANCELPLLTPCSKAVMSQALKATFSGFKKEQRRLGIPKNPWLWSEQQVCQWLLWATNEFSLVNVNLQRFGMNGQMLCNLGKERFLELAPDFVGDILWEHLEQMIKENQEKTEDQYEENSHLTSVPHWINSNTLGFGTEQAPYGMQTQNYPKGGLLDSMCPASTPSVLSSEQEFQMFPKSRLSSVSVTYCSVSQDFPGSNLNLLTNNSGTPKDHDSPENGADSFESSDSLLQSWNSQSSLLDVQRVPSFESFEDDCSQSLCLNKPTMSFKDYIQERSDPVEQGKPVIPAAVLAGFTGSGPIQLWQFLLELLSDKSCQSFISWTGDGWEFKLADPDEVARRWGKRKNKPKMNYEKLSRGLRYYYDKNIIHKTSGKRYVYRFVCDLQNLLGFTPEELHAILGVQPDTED
Method in brief: as §1

SPDEF = molecular target: T9, SPDEF (Homo sapiens, UniProt O95238 1-335); details: protein: recombinant; tags: N-terminal GST; dsDNA, one strand shown
T9 sequence: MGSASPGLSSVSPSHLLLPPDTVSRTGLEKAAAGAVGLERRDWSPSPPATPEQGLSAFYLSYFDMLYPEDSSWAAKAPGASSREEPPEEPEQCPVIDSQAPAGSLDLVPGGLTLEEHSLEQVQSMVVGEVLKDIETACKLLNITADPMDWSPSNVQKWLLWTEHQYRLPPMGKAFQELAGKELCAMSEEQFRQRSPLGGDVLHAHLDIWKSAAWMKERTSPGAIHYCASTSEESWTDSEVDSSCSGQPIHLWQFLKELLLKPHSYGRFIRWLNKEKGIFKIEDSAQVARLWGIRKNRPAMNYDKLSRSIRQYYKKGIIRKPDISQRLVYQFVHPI
Method in brief: as §1

ETV7 = molecular target: T10, ETV7 (Homo sapiens, UniProt Q9Y603 1-341); details: protein: recombinant; tags: N-terminal GST; dsDNA, one strand shown
T10 sequence: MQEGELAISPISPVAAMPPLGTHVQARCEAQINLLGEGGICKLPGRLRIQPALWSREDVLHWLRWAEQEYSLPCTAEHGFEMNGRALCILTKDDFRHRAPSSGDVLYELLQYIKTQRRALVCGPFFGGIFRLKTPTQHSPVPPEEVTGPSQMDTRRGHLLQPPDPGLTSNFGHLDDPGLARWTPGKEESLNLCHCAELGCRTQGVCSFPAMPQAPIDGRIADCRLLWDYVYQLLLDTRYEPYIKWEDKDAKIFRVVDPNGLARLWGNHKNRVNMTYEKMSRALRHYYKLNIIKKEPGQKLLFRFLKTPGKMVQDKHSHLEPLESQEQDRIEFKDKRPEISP
Method in brief: as §1

ELF5 = molecular target: T11, ELF5 (Homo sapiens, UniProt Q9UKW6-2 1-255); details: protein: recombinant; tags: N-terminal GST; dsDNA, one strand shown
T11 sequence: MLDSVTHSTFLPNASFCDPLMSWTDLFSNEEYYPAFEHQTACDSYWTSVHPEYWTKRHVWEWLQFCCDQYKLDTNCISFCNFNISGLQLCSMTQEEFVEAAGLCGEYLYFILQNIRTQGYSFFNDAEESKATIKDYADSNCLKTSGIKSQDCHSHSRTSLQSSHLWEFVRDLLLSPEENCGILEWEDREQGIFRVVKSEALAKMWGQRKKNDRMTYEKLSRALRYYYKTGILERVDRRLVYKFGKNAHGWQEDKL
Method in brief: as §1

ETV3 = molecular target: T12, ETV3 (Homo sapiens, UniProt P41162-2 1-143); details: protein: recombinant; tags: N-terminal GST; dsDNA, one strand shown
T12 sequence: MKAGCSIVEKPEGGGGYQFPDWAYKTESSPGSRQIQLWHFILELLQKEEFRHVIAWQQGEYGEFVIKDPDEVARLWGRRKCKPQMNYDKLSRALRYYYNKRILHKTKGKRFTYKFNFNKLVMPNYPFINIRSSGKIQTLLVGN
Method in brief: as §1

ETV6 = ETV6 (Homo sapiens, UniProt P41212 1-452); details: protein: recombinant; tags: N-terminal GST; dsDNA, one strand shown
Method in brief: as §1

ETV6, sequence (P41212 whole entry): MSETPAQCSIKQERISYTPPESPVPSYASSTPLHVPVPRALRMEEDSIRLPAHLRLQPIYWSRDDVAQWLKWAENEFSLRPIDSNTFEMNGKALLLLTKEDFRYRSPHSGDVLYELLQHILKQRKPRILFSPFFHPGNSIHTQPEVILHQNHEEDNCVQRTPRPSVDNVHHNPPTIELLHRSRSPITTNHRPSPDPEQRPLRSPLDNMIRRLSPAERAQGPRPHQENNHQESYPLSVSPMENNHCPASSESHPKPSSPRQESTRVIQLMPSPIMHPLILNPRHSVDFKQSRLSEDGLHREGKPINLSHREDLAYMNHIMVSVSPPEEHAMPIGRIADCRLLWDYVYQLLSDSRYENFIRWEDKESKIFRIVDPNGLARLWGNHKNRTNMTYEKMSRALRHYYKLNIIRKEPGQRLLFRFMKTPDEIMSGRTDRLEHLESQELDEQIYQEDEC
ETV5, sequence (P41161 whole entry): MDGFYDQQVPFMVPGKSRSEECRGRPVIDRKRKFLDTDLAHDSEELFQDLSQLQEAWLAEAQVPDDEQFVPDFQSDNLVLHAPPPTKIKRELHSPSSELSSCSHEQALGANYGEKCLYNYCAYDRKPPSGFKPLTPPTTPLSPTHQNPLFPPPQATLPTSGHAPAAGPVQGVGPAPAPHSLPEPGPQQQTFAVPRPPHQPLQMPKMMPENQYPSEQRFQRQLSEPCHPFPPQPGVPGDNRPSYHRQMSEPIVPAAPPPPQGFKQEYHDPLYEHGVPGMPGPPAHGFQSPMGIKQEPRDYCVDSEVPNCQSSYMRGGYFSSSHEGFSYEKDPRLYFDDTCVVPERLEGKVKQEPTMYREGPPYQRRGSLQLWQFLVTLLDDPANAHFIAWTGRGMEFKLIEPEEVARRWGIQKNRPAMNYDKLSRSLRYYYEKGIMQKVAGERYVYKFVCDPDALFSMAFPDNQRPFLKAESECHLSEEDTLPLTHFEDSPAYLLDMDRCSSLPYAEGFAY
ETV1, sequence (P50549 whole entry): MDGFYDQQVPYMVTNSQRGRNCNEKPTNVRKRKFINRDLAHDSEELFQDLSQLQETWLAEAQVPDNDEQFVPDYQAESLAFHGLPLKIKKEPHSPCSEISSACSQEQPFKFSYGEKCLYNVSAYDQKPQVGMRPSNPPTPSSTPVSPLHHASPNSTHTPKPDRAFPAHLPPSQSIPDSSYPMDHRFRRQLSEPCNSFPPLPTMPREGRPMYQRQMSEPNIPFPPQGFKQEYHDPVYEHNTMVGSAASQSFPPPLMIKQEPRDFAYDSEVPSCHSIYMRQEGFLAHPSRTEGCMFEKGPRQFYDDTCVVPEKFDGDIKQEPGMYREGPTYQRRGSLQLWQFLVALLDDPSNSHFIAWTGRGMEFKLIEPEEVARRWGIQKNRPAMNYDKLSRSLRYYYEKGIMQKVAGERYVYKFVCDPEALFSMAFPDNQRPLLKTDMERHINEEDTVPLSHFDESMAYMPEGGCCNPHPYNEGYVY
CRX, sequence (O43186 whole entry): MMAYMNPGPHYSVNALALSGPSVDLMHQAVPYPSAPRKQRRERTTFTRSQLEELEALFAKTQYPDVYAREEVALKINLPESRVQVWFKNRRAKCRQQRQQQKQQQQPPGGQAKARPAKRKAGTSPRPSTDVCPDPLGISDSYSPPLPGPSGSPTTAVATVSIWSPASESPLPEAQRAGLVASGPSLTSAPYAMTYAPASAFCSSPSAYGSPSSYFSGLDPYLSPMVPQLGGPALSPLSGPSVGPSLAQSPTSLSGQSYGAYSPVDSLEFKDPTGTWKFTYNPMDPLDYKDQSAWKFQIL
ELF4, sequence (Q99607 whole entry): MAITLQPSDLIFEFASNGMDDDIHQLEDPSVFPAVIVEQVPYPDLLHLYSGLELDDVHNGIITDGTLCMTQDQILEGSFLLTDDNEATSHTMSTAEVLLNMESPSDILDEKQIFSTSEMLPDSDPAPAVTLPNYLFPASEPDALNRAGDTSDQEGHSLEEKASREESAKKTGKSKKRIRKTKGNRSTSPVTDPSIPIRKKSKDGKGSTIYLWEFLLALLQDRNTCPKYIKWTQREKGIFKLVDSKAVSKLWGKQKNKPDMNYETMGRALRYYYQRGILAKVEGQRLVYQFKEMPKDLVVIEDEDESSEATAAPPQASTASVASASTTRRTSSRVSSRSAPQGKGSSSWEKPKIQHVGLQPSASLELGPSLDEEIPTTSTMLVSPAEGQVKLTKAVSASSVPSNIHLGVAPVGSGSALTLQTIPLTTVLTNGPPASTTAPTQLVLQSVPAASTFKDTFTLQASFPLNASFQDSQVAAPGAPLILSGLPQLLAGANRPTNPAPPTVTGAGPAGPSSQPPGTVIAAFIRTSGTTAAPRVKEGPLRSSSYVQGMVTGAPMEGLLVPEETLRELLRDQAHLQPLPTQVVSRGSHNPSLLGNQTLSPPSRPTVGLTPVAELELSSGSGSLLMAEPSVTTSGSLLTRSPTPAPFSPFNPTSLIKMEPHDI
HSF1, sequence (Q00613 whole entry): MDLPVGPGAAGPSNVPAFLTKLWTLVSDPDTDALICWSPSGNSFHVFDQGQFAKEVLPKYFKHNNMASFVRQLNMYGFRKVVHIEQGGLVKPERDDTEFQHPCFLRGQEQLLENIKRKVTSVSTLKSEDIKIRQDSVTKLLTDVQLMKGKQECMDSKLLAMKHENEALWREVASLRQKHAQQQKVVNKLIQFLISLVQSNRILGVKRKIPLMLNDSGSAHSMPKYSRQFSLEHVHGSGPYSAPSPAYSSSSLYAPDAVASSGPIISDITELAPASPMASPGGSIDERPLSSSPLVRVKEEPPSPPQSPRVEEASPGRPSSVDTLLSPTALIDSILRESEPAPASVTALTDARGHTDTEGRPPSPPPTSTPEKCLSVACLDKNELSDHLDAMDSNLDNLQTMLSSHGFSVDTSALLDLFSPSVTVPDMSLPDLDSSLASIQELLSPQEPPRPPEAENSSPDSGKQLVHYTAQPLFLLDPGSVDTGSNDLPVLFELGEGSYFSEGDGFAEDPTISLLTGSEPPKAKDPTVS

With TGGCTT the binding signal (FEV) was 1.34 fold enrichment (6-mer frequency, TF over GST control), the binding signal (ETV5) was 1.19 fold enrichment (6-mer frequency, TF over GST control) and the binding signal (HSF1) was 1.38 fold enrichment (6-mer frequency, TF over GST control). For the same sequence, the binding signal (SPIC) was 1.34 fold enrichment (6-mer frequency, TF over GST control), the binding signal (ELF4) was 1.28 fold enrichment (6-mer frequency, TF over GST control) and the binding signal (ELK4) was 1.23 fold enrichment (6-mer frequency, TF over GST control). For the same sequence, the binding signal (ETV2) was 1.3 fold enrichment (6-mer frequency, TF over GST control), the binding signal (ELF3) was 1.32 fold enrichment (6-mer frequency, TF over GST control) and the binding signal (CRX) was 1.75 fold enrichment (6-mer frequency, TF over GST control). The binding signal (ETV1) was 1.1 fold enrichment (6-mer frequency, TF over GST control), the binding signal (ERF) was 1.27 fold enrichment (6-mer frequency, TF over GST control) and the binding signal (ETV3L) was 1.17 fold enrichment (6-mer frequency, TF over GST control). For the same sequence, the binding signal (ETS2) was 1.26 fold enrichment (6-mer frequency, TF over GST control), the binding signal (SPDEF) was 1.11 fold enrichment (6-mer frequency, TF over GST control) and the binding signal (ETV7) was 1.31 fold enrichment (6-mer frequency, TF over GST control). For the same sequence, the binding signal (ELF5) was 1.18 fold enrichment (6-mer frequency, TF over GST control), the binding signal (ETV3) was 1.18 fold enrichment (6-mer frequency, TF over GST control) and the binding signal (ETV6) was 1.29 fold enrichment (6-mer frequency, TF over GST control).
